Assay outcomes (PubChem)
Sampled rows, rich in hits. Any-hit rate of the full collection: about 4.1%.
DAX1 inh-1 = DAX1 (NR0B1) inhibitors, primary screen, cell-based, HEK293, Gal4-DAX1, luciferase luminescence; HEK293 Gal4-DAX1 luciferase reporter; inhibition, % at 6.75 µM; 340,000 tested, 0.99% active;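 active = inhibition above the mean over all tested compounds plus 3 SD, cut at about 4.2% in these data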;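 note: 0% = DAX1-transfected cells with DMSO and 100% = empty-vector control cells with DMSO; inhibition shows as a rise in luminescence from relieved DAX1 repression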
DAX1 inh-2 = DAX1 (NR0B1) inhibitors on StAR promoter, primary screen, cell-based, luminescence, SF-1 (NR5A1), full-length DAX-1; AID 652010, 2013; inhibition, % at 6.8 µM; HEK293T StAR-luciferase reporter, SF-1/DAX-1 repression relief; 370,000 tested, 1.1% active;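 active = inhibition above the mean over all tested compounds plus 3 SD, cut at about 3.6% in these data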;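 note: 0% = DAX-1 cells with DMSO and 100% = cells lacking DAX-1 with DMSO; higher inhibition means more luminescence from relief of DAX-1 repression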
ssDAF12 agonist = S. stercoralis DAF-12 nuclear receptor activators, primary screen, cell-based, luminescence, HEK293, GRIP1 co-expression, lit1-tk-luc. activation, % at 6.8 µM. 370,000 tested, 1% active. HEK293 ssDAF-12/GRIP1 lit1-tk-luc reporter; % of 3 µM dafachronic acid response. Nuclear hormone receptor DAF-12 (Strongyloides stercoralis);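 active = activation above the mean over all tested compounds plus 3 SD, cut at about 0.9% in these data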;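 note: 0% = DMSO-only wells and 100% = 3 µM delta7-dafachronic acid wells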
hcDAF12 agonist = H. contortus DAF-12 nuclear receptor activators, primary screen, cell-based, luminescence, HEK293, lit1-tk-luc reporter; HEK293 hcDAF-12 lit1-tk-luc reporter; 0% DMSO, 100% Δ7-dafachronic acid; activation, % at 6.8 µM; 370,000 tested, 1.4% active; AID 652067, 2013;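 active = activation above the mean of all tested compounds plus 3 SD, cut at about 5.5% in these data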;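 note: 100% = response to 3 µM Δ7-dafachronic acid high control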
hgDAF12 agonist = H. glycines DAF-12 receptor agonists, primary screen, cell-based, luminescence, HEK293, GAL4 fusion, UAS-luciferase; HEK293 GAL4-hgDAF12 UAS-luciferase reporter, agonist luminescence; normalized to butyrate control; activation, % at 6.8 µM; 370,000 tested, 1.8% active; AID 687014, 2013;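 active = activation above a cutoff set at the mean of all screened compounds plus 3 SD, cut at about 10% in these data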;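 note: 0% = DMSO wells and 100% = sodium butyrate wells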
LXRb hcDAF ctr = LXR agonists, Gal4 luciferase reporter, confirmation, counter-screen for hcDAF-12 agonist project, cell-based, luminescence, HEK293, H. contortus campaign; 3,400 tested, under 10 active; shares compounds with hcDAF12 agonist; HEK293 Gal4-LXR tk-luc reporter, 24 h; normalized: DMSO 0%, positive control 100%; AID 743027, 2013; activation, % at 6.8 µM;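 active = mean percent activation of the reporter above a cutoff set as the average over tested compounds plus their standard deviation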
Target sequence (P55055 whole entry, looked up, the tested form may be a part): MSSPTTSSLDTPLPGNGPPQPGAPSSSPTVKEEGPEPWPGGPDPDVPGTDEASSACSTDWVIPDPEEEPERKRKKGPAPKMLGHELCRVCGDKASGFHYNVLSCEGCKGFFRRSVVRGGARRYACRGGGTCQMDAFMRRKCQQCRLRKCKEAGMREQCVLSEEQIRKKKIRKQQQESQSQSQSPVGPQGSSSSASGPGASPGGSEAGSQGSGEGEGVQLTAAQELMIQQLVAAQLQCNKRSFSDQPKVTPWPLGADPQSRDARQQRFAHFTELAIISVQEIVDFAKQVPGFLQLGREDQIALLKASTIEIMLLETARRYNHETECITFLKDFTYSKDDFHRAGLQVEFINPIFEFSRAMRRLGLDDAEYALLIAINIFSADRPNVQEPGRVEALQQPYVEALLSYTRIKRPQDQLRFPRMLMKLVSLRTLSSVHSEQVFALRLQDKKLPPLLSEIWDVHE
hcDAF12 ag = H. contortus DAF-12 receptor agonists, confirmation, cell-based, luminescence, HEK293, lit1-tk-luc, triplicate | shares compounds with hcDAF12 agonist | HEK293 hcDAF-12 lit1-tk-luc reporter; % of Δ7-dafachronic acid response | activation, % at 6.8 µM | 3,400 tested, 61% active;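 active = mean activation across triplicate tests above the threshold derived from the earlier primary screen, cut at about 5.5% in these data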;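 note: 0% = DMSO only wells and 100% = 3 µM Δ7-dafachronic acid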
Active calls of the source: *.

Results for CCOC(=O)C1=C(CSc2nc(-c3ccccc3)ccc2C#N)OC(N)=C(C#N)C1c1cccnc1 (configuration not stated) ?
DAX1 inh-1: 2; DAX1 inh-2: 3; ssDAF12 agonist: 1.3*; hcDAF12 agonist: 7.2*; hgDAF12 agonist: 12*; LXRb hcDAF ctr: 1; hcDAF12 ag: 9.4*

How did CCCCN(C)S(=O)(=O)c1ccc2[nH]c(=O)oc2c1 do in these assays?
DAX1 inh-2: 0; ssDAF12 agonist: -1; hcDAF12 agonist: -2; hgDAF12 agonist: 0

What do the screens show for `O=C(NC(=S)NC1CCCc2ccccc21)c1ccco1` (configuration not stated)?
DAX1 inh-1: 0; DAX1 inh-2: -1; ssDAF12 agonist: -2; hcDAF12 agonist: -1; hgDAF12 agonist: -1

How did Cc1cc(C)n(-c2ncnc3sc4c(c23)CCCC4)n1 do in these assays?
DAX1 inh-1: 1; DAX1 inh-2: 1; ssDAF12 agonist: 0; hcDAF12 agonist: 7.4*; hgDAF12 agonist: 0; LXRb hcDAF ctr: 0; hcDAF12 ag: 2

Results for N#Cc1cc2cc3c(cc2nc1Cl)OCCO3 ?
DAX1 inh-1: -1; DAX1 inh-2: 3; ssDAF12 agonist: -1; hcDAF12 agonist: -3; hgDAF12 agonist: -5

Results for Nc1ncnc2c1ncn2[C@@H]1O[C@H](C(=O)N[C@@H](CCc2ccccc2)C(=O)N2CCN(CC(=O)N3CCCC3)CC2)[C@@H](O)[C@H]1O ?
DAX1 inh-2: 0; ssDAF12 agonist: -1; hcDAF12 agonist: 2; hgDAF12 agonist: 2

What do the screens show for `O=C(Cc1ccc(O)cc1)NC1CCCCCC1`?
DAX1 inh-1: 0; DAX1 inh-2: 1; ssDAF12 agonist: 0; hcDAF12 agonist: 6.8*; hgDAF12 agonist: 8; LXRb hcDAF ctr: 0; hcDAF12 ag: 4

What do the screens show for `Cc1ccc(Cc2c(-c3cccc(Br)c3)nc3ccc(Cl)cn23)cc1`?
DAX1 inh-2: 2; ssDAF12 agonist: 0; hcDAF12 agonist: 2; hgDAF12 agonist: 7

What do the screens show for `CC/C(=N/NC(=O)c1ccc2c(c1)OCO2)c1ccccc1O`?
DAX1 inh-1: 4.9*; DAX1 inh-2: 0; ssDAF12 agonist: 1.1*; hcDAF12 agonist: 14*; hgDAF12 agonist: 4; LXRb hcDAF ctr: 0; hcDAF12 ag: 0

Results for Cc1nccn1CC(=O)N/N=C/c1c[nH]c2ccccc12 ?
DAX1 inh-1: 2; DAX1 inh-2: 0; ssDAF12 agonist: -1; hcDAF12 agonist: 8.3*; hgDAF12 agonist: 3; LXRb hcDAF ctr: 0; hcDAF12 ag: -1

Results for CN(c1ccc(OCC(=O)OCC(=O)c2c(N)n(C)c(=O)n(C)c2=O)cc1)S(=O)(=O)c1ccc2ccccc2c1 ?
DAX1 inh-1: 1; DAX1 inh-2: 0; ssDAF12 agonist: -1; hcDAF12 agonist: -2; hgDAF12 agonist: 0

How did O=C(NC1CCCCCC1)c1ccc(N2CCCC2=O)cc1 do in these assays?
DAX1 inh-1: 2; DAX1 inh-2: 2; ssDAF12 agonist: 0; hcDAF12 agonist: 6.7*; hgDAF12 agonist: 11*; LXRb hcDAF ctr: 0; hcDAF12 ag: 2

What do the screens show for `N#C/C(=C\c1c(Cl)cccc1Cl)c1nc2ccccc2o1`?
DAX1 inh-1: 0; DAX1 inh-2: -1; ssDAF12 agonist: -1; hcDAF12 agonist: 6.6*; hgDAF12 agonist: 1; LXRb hcDAF ctr: 0; hcDAF12 ag: 0

Results for Cc1cccn2c(=O)c(/C=C(\C#N)S(=O)(=O)c3ccccc3)c(N3CCN(c4ccccc4)CC3)nc12 ?
DAX1 inh-1: 0; DAX1 inh-2: 1; ssDAF12 agonist: -1; hcDAF12 agonist: 6.7*; hgDAF12 agonist: 0; LXRb hcDAF ctr: 0; hcDAF12 ag: 1

What do the screens show for `Cc1ccc(S(=O)(=O)Nc2nc3ccccc3s2)cc1`?
DAX1 inh-1: 0; DAX1 inh-2: 0; ssDAF12 agonist: 0; hcDAF12 agonist: 3; hgDAF12 agonist: 2

Results for O=C(CS(=O)(=O)c1ccccc1)Nc1nc2ccccc2s1 ?
DAX1 inh-1: 1; DAX1 inh-2: 0; ssDAF12 agonist: 0; hcDAF12 agonist: 7.1*; hgDAF12 agonist: 5; LXRb hcDAF ctr: 0; hcDAF12 ag: 3

Results for Cc1ccc(C2CCC3(CCC(=O)N3CCOC(=O)Nc3cccc(C#N)c3)CC2)cc1 (configuration not stated) ?
DAX1 inh-2: 0; ssDAF12 agonist: -1; hcDAF12 agonist: 0; hgDAF12 agonist: 3

Results for CCCC(=O)Nc1cccc(-c2nc3cc(C)c(C)cc3o2)c1 ?
DAX1 inh-1: 1; DAX1 inh-2: 4.3*; ssDAF12 agonist: 0; hcDAF12 agonist: 7.2*; hgDAF12 agonist: 7; LXRb hcDAF ctr: 1; hcDAF12 ag: 4

Results for COc1ccc2c(C)cc(=O)oc2c1 ?
DAX1 inh-1: 0; DAX1 inh-2: 0; ssDAF12 agonist: -1; hcDAF12 agonist: -2; hgDAF12 agonist: -1

How did Cc1nc(OCC(C)C)c2sc3nc4c(cc3c2n1)COC(C)(C)C4 do in these assays?
DAX1 inh-2: 1; ssDAF12 agonist: -1; hcDAF12 agonist: 1; hgDAF12 agonist: 5

What do the screens show for `O=S1(=O)c2ccccc2-c2c(nnn2CC2CCCCC2)CN1C1CC1`?
DAX1 inh-2: 1; ssDAF12 agonist: -1; hcDAF12 agonist: 0; hgDAF12 agonist: -3

How did N#CC1(c2ccccc2)CCCN1C(=O)c1ccccc1Br (configuration not stated) do in these assays?
DAX1 inh-1: 0; DAX1 inh-2: 0; ssDAF12 agonist: 0; hcDAF12 agonist: 10*; hgDAF12 agonist: -1; LXRb hcDAF ctr: 0; hcDAF12 ag: 2

Results for O=C1C=C(Nc2ccc(O)cc2)C(=O)c2ccccc21 ?
DAX1 inh-1: 0; DAX1 inh-2: -1; ssDAF12 agonist: 1; hcDAF12 agonist: 8.8*; hgDAF12 agonist: 7; LXRb hcDAF ctr: 1; hcDAF12 ag: 6.6*
